BoNT-F LC inh – blocks Botulinum neurotoxin F light chain protease; hit rate 0.22% among 360,000; Multiplex microsphere protease cleavage assay, flow cytometry; AID 588497; inhibition, % at 10 µM; in the data active = inhibition above about 35%, passing the limit was not always enough; inconclusive = no clear call, values can overlap the other calls; note: plate controls were buffer without enzyme for full effect and enzyme alone for no effect
MazEF act – activators of E. coli MazEF toxin-antitoxin RNase | P0AE70 | FAM/BHQ RNA-DNA oligo cleavage fluorescence, 5 h | activation, % at 20 µM | hit rate 0.32% among 350,000 | AID 504720; in the data active = activation above about 50%
BoNT-A LC inh2 – BoNT A light chain protease inhibition; multiplex microsphere protease substrate cleavage, flow cytometry; inhibition, % at 10 µM; hit rate 0.17% among 360,000; note: plate controls were buffer without enzyme for full effect and enzyme alone for no effect
Anthrax LF prot – blocks Bacillus anthracis lethal factor protease. P15917. multiplex microsphere protease cleavage assay, LF. inhibition, % at 10 µM. hit rate 0.12% among 360,000. AID 588501; note: plate controls were buffer without enzyme for full effect and enzyme alone for no effect
Bead autofluor – flagged as autofluorescent in microsphere protease counterscreen. hit rate 3.1% among 360,000. AID 624483. fluorescence intensity (no concentration beside the values). compound autofluorescence counterscreen, microsphere flow cytometry; stronger effect = higher value; in the data active = fluorescence intensity above about 16000; inconclusive = no clear call, values can overlap the other calls
Active calls of the source: *; ? = inconclusive; · = no result shown; + = active, no number. An excerpt weighted towards active compounds, which were near 3.7% of everything screened. Cut-off read from the data, not from the text of the source, unless noted: active = inhibition above about 30%; inconclusive = no clear call, values can overlap the other calls; inactive = below that.

SMILES	BoNT-F LC inh	MazEF act	BoNT-A LC inh2	Anthrax LF prot	Bead autofluor
COc1ccc(-c2nn3c(-c4ccccc4)nnc3s2)cc1	-0.5	12.8	0.2	-0.1	20178*
Cc1ccc(S(=O)(=O)N2C(=O)CCC2C(=O)N2CCN(C)CC2)cc1 (configuration not stated)	2.9	0.7	0.7	-0.1	22032*
C/C(=N\Nc1cc(Cl)nc(C)n1)c1ccc(C)cc1	-8.4	9.5	-5.5	-4.1	22065*
CN(C)C(=O)CCc1ccc2c3c([nH]c2c1)[C@]1(CCC2CCCC2)[C@@H](C(=O)N2CCOCC2)C[C@H](CC(=O)NC(C)(C)C)C(=O)N1CC3	-2.3	58.9*	-0.7	-5.8	4084
Cc1cccnc1C1=NOC(Cc2ccccc2)C(=O)N1CCOc1ccc(F)cc1 (configuration not stated)	-0.4	·	-0.8	-5.6	5677
CCN1C(=O)/C(=C\C=C2/C=CC=CN2CC)SC1=S	-3.1	-269.4	0.9	0.0	2425
CC1(C(=O)NS(=O)(=O)c2ccccc2Cl)CCN1C(=O)CC1CCCC1 (configuration not stated)	2.9	·	-0.1	4.2	3947
CCc1c(C)nc2ncnn2c1N1CCC(C(=O)N2CCN(c3ccc(F)cc3)CC2)CC1	-5.6	-1.0	?	-1.0	24650*
Cc1nc(-c2ccc(F)cc2)c(CC(=O)N(C)CC(=O)Nc2cccc(F)c2)s1	-0.9	1.2	-0.4	1.9	4001
COC(=O)c1cccnc1N1CCN(c2ccccc2F)CC1	-0.5	9.9	?	-3.7	23700*
CCOC(=O)c1c(C)n(C)c2ccc(OCC(O)CN3CCN(C)CC3)cc12 (configuration not stated)	-10.3	5.7	0.2	-3.8	5503
CS(=O)(=O)N(CC(=O)NC1CCCCC1)Cc1ccc(Cl)cc1	-5.1	7.2	-2.6	-3.9	17256*
O=C(COc1ccc2ccccc2c1Br)N1CCN(c2ccccn2)CC1	0.7	-9.6	1.8	-1.3	21691*
Cc1cc(C(=O)NC(C)c2ccc3c(c2)OCO3)cs1 (configuration not stated)	-6.6	6.5	?	1.7	22313*
Cc1ccc(N2C(=O)C3C(C2=O)C2C=CC3C23CC3)cc1 (configuration not stated)	-0.2	-1.6	?	-2.7	19890*
CC1CCN(C(=O)c2cc3c(=O)n4ccccc4nc3s2)CC1	7.5	12.0	2.5	2.6	5521
O=C1CCCC2=C1C(c1cccs1)Nc1ccc3ncccc3c12 (configuration not stated)	-1.0	9.1	?	2.7	23605*
N#Cc1ccc(CN2CCN(C(=O)C3CC(=O)N(c4ccc5c(c4)OCCO5)C3)CC2)cc1 (configuration not stated)	-8.7	-5.2	-1.3	-3.2	4608
N#CCSc1nc2c(sc(=S)n2Cc2ccco2)c(=O)n1-c1ccc(F)cc1	-5.3	-0.4	-2.6	-2.4	21835*
COc1ccc(-n2c(C)nn(C)c2=O)c(OC)c1	2.9	-1.8	?	-7.9	18468*
COn1c(SCc2cccnc2)nc2ccccc2c1=O	-5.1	5.8	-1.1	-3.8	3366
O=C(O)CN1C(=O)/C(=C/c2ccc(SCc3ccccc3)o2)SC1=S	3.6	123.0*	3.0	5.1	3179
c1cc(Nc2cccc3nccnc23)c2nccnc2c1	-9.9	50.5*	-0.6	-7.7	4152
CSCCNC(=O)C1(C)CCN1C(=O)C/C=C/c1ccccc1 (configuration not stated)	-0.1	·	0.2	-8.7	2801
Cc1ccc(CNC(=O)c2cc(C)nn2-c2ccccc2)cc1	1.3	7.8	0.5	-2.0	4071
SMILES	BoNT-F LC inh	MazEF act	BoNT-A LC inh2	Anthrax LF prot	Bead autofluor
Cc1ccc(S(=O)(=O)N2CCN(Cc3nc4ccccc4[nH]3)CC2)cc1C	-5.5	3.7	0.1	-1.4	3566
CCN(CC(=O)Nc1ccc2c(c1)OCCO2)S(=O)(=O)c1ccc(C)cc1	-3.7	3.7	-2.4	2.4	17435*
CN1C(=O)C(O)(CC(=O)c2cccnc2)c2ccccc21 (configuration not stated)	-5.4	9.6	-2.7	-2.7	23918*
O=C(N/N=C/c1ccc(N2CCOCC2)o1)c1ccccc1[N+](=O)[O-]	-2.2	-5.7	0.1	-0.2	2343
Cc1ccc(S(=O)(=O)Oc2ccc(/C=C3\N=C(c4cccc(C)c4)OC3=O)cc2)cc1	3.6	5.8	3.8	3.2	21802*
CCNc1ccc(Br)cc(C(=O)/C=C/c2ccc(Cl)cc2Cl)c1=O	28.2	0.7	?	43.3*	17500*
Cn1nc(-c2ccccc2)c2nc3ccccc3nc21	0.8	+	13.3	11.8	3236
CCN1CCN(C(=O)Nc2cc(Cl)ccc2OC)CC1	-1.3	-1.5	-0.3	-2.0	2656
CCCCCn1c(CN2CCN(Cc3ccccc3)CC2)nc2c1c(=O)n(C)c(=O)n2C	6.6	5.7	4.6	-8.0	20660*

High-throughput results (PubChem)
